Assay outcomes (PubChem BioAssay)
HIF-2a block = blocks HIF-2a reporter activity | 786-0 RCC cells HIF-2a reporter, luciferase luminescence, overnight | 360,000 compounds, 0.72% hits | inhibition, % at 18.8 µM;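 active = inhibition of the luminescence signal of 40% or more relative to plate controls, in a single-dose primary screen at 18.75 µM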
hiPSC survival = enhancers of human iPSC single-cell survival; hiPSC single-cell survival, ATPlite luminescence; 100% = ROCK inhibitor wells, 0% = DMSO; survival enhancement, % at 20 µM; 360,000 compounds, 0.044% hits; in the data active = survival enhancement above about 18%;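 also: cells exposed to compounds for 16 hours before the ATP read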
KKLEB tox = reduces viability of KKLEB cystic fibrosis airway cells; activity change (cytotoxicity), % at 5 µM; KKLEB CF airway cells viability, ATPlite luminescence, overnight; active compounds read low; cells stimulated with P. aeruginosa culture filtrate; 360,000 compounds, 0.36% hits;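 active = corrected activity change at or below -50% at 5 µM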
LGR2 inh = Drosophila LGR2 receptor signaling inhibition; HEK293 LGR2, CRE-luciferase, bursicon-stimulated, 4 h; inhibition, % at 9.99 µM; 380,000 compounds, 0.35% hits; AID 720647;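 active = drop in luminescence signal, shown as inhibition above about 50% in the replicate tests, limit read from the data, passing the limit was not always enough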;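 also: agonist challenge used bursicon conditioned medium at about half maximal strength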
TWEAK-Fn14 inh = TWEAK-Fn14 signaling inhibition | TWEAK-stimulated Fn14 reporter cells, luciferase luminescence, 8 h | inhibition, % at 10 µM | 360,000 compounds, 2% hits | AID 1159606; in the data active = inhibition above about 50%
CF NFkB inh = blocks PAF-induced NF-kB reporter in cystic fibrosis cells | KKLEB NF-kB-GFP reporter, GFP fluorescence overnight | inhibition, % at 5 µM | 360,000 compounds, 0.86% hits;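 active = at least 50% inhibition at 5 µM, scaled per plate between neutral and stimulator controls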;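 also: PAF is a Pseudomonas aeruginosa culture filtrate used as stimulus; plate controls were PAF-stimulated DMSO wells for no effect and unstimulated DMSO wells for full effect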
* hit, by the source's call; . = not tested or not shown; ! = not confirmed by another sample. Shown are actives, neighbours in structure and some others; about 2.3% of the full set was active somewhere.

SMILES | HIF-2a block | hiPSC survival | KKLEB tox | LGR2 inh | TWEAK-Fn14 inh | CF NFkB inh
Cc1cc2c(=Cc3ccc(N(C)C)cc3)c3ccccc3n2[n+]1C | 69* | -4 | 7 | 50 | 67* | -132
Cc1ccccc1N=C1NN=C(c2ccccc2F)CS1 | -122 | -2 | 7 | . | 68* | -25
O=[N+]([O-])c1ccc(-[n+]2nc(-c3ccccc3)nn2-c2ccccc2)cc1 | 15 | 0 | -53* | 1 | 14 | 42
Cc1ccc(C(=O)COC(=O)c2nc(Cl)ccc2Cl)cc1 | 13 | 1 | 8 | 11 | 12 | -5
COc1ccc(-c2cn[nH]c2-c2ccc(OCC(=O)NN)cc2O)cc1 | 18 | -1 | -8 | 7 | 54* | 29
COc1cccc(/C=C2/SC(=S)N(CCCC(=O)Nc3ccc(O)cc3)C2=O)c1 | 20 | 0 | -16 | 5 | 15 | 21
CCc1ccc(Nc2n[n+](-c3ccccc3)c(-c3ccc(OCc4ccccc4)cc3)s2)cc1 | -13 | -1 | 1 | -30 | 83* | 12
C[C@H](CO)N1C[C@H](C)[C@@H](CN(C)C(=O)Nc2ccccc2)Oc2ccc(NC(=O)CCC(F)(F)F)cc2CC1=O | . | . | . | -5 | . | .
COc1ccc2cc3cc(C(=O)N4CCCCCC4)oc3nc2c1 | -44 | 1 | -5 | . | 54* | -9
CNC[C@@H]1OCCCC[C@@H](C)Oc2ccc(NS(=O)(=O)c3ccccc3)cc2C(=O)N([C@H](C)CO)C[C@@H]1C | . | . | . | 1 | . | .
c1ccc(-c2cn3nc4c(nc3n2)CCCC4)cc1 | -91 | -1 | -3 | 68* | -1 | -17
CCCCC(CC)CN=C(N)NC(N)=NCCCCCCN=C(N)NC(N)=NCC(CC)CCCC (configuration not stated) | 98* | -4 | -17 | . | 105* | 52*
CCCN1C[C@@H](C)[C@H](OC)CN(C)C(=O)c2ccc(NC(=O)c3ccccc3F)cc2OC[C@@H]1C | . | . | . | -3 | . | .
CCCNC(=O)N(C)C[C@H]1Oc2ncc(C3=CCCC3)cc2C(=O)N([C@H](C)CO)C[C@H]1C | . | . | . | 2 | . | .
COC(=O)c1ccc(COc2ccccc2/C=C(\C#N)C(=O)Nc2ccccc2C)cc1 | -1 | 0 | -18 | -19 | -12 | 9
CO[C@H]1CN(C)C(=O)c2ccc(NC(=O)c3cc(C)on3)cc2OC[C@H](C)N(C)C[C@@H]1C | . | . | . | 14 | . | .
COC(=O)c1ccc(-c2nc3ccccc3[nH]2)cc1 | -111 | -4 | 2 | 14 | 56* | -12
COCC(=O)Nc1ccc2c(c1)OC[C@@H](C)N(Cc1ccccc1)C[C@H](C)[C@@H](OC)CN(C)C2=O | . | . | . | 0 | . | .
O=C(N/N=C/c1ccco1)c1cc(-c2cccc(Br)c2)nc2ccccc12 | -74 | -2 | 0 | 3 | 77* | -31
COc1cc(NC(C)CCCN)c2ncccc2c1 (configuration not stated) | -1 | 0 | -19 | . | 86* | 23
Cc1ccc(C(=O)NNC(=O)CCCN2C(=O)/C(=C/c3ccccc3Cl)SC2=S)cc1 | 87* | -2 | -10 | 9 | 48 | 20
O=[N+]([O-])c1cccc(N=Nc2ccc(O)cc2O)c1 | -154 | -2 | -41 | 19 | 59* | 66*
COc1cc(CN2CCc3ccccc3C2)ccc1O | -48 | 0 | -8 | 39 | 91* | 19
O=C(CSc1nccn(-c2ccc3c(c2)OCCO3)c1=O)Nc1ccccc1 | -87 | 0 | 10 | -38 | 62* | -13
CCCCNc1c(-c2ccc(OC)c(SC3CCCCC3)c2)nc2ccc(C)cn12 | -50 | -2 | -6 | 52*! | 59*! | 22
SMILES | HIF-2a block | hiPSC survival | KKLEB tox | LGR2 inh | TWEAK-Fn14 inh | CF NFkB inh
COCC(=O)N1CCCCN2[C@H](CO)[C@H](c3ccc(-c4cccc(C)c4)cc3)[C@@H]2C1 | . | . | . | 62* | . | .
Cc1ccc(C)c(S(=O)(=O)/N=C2\C=C(NS(=O)(=O)c3ccccc3)C(=O)c3ccccc32)c1 | 5 | 0 | 3 | 7 | 18 | 32
COc1ccc(-c2csc(NC(=S)NC(=O)/C=C/c3ccco3)n2)cc1OC | 27 | -1 | -24 | -17 | 4 | 28
CCCS(=O)(=O)NC(=O)C1(C)CCN(C(=O)c2ccc(F)cc2Cl)C1 (configuration not stated) | 7 | -1 | 6 | . | 20 | -3
Cc1ccc([C@@H]2C[C@H]3[C@@H](CN2S(=O)(=O)c2ccc(Cl)cc2)C(=O)C[C@@H](c2ccc(C)cc2)N3S(=O)(=O)c2ccc(Cl)cc2)cc1 | 5 | 28* | -11 | 2 | -26 | 31
CCS(=O)(=O)N1CCN(c2ccnc3cc(Cl)ccc23)CC1 | 19 | 0 | 6 | 30 | 5 | -2
Cc1csc(NC(=O)c2ccc3ccccc3n2)n1 | -98 | 0 | -15 | -112 | 26 | -3
CO[C@H](C(=O)N(C)C[C@H]1OCc2ccccc2-c2c(n(C)c3ccccc23)C(=O)N([C@H](C)CO)C[C@@H]1C)c1ccccc1 | . | . | . | 17 | . | .
Cc1ccccc1N(CC(=O)NCc1ccc2c(c1)OCO2)C(=O)C1CSC(=O)C1 (configuration not stated) | 17 | 0 | 6 | 7 | 50* | -15
Cc1ccc(O)c(C(=O)c2cnc3c(c2)COc2ccccc2-3)c1 | 16 | 0 | -5 | . | 63* | 46
CO[C@H]1CN(C)C(=O)c2ccc(NC(=O)Cc3ccccc3)cc2OC[C@@H](C)N(CC2CC2)C[C@H]1C | . | . | . | 11 | . | .
COc1cc(OC)c(-c2nc3ccccc3s2)cc1OC | -99 | 0 | -5 | -30 | 10 | -34
O=C(O)c1cccc(-n2c(O)c(C=C3N=c4ccccc4=N3)sc2=S)c1 | 16 | 1 | -5 | -4 | -10 | 0
COc1cc(OC)c(OC)cc1/C=C1\CCC/C(=C\c2cc(OC)c(OC)cc2OC)C1=O | 17 | 2 | -8 | 2 | 56* | 7
CCC(C)Sc1cc(-c2nc3cc(C)ccn3c2NC2CCCCC2)ccc1OC (configuration not stated) | -71 | -2 | -22 | -7 | -5 | 30
CN(C)c1ccc(N=Nc2ccc3ncccc3c2)cc1 | -105 | -6 | -38 | 62* | 52* | -38
COc1ccc([N+](=O)[O-])cc1COc1ccc2c(-c3ccccc3)cc(=O)oc2c1 | 17 | -4 | -52* | . | -49 | 67*
Cc1ccc(S(=O)(=O)NCC(=O)OCc2cc(=O)oc3cc(C)ccc23)cc1 | -14 | 5 | 7 | -5 | 7 | -14
COC(C(=O)C(O)C(C)O)C1Cc2cc3cc(OC4CC(OC5CC(O)C(O)C(C)O5)C(O)C(C)O4)c(C)c(O)c3c(O)c2C(=O)C1OC1CC(OC2CC(OC3CC(O)C(OC)C(C)O3)C(O)C(C)O2)C(O)C(C)O1 (configuration not stated) | -30 | -2 | -34 | 5 | 85* | 90*
